Hits are enriched below; roughly 21% of the tested compounds scored in any of these assays.
Shiga inhibitor: Shiga toxin inhibition; hit rate 9.2% among 290,000; inhibition, % at 38.7 µM; Vero cells, Shiga toxin protein synthesis inhibition reporter; in the data active = inhibition mostly above about 28%, no sharp cut-off; inactive = mostly below about 43%; note: 0% is about no effect
SARS PLpro yeast: inhibitors of SARS-CoV papain-like protease in yeast; S. cerevisiae expressing SARS-CoV PLpro, growth rescue; Potency, µM (doses to about 32.9 µM), for inactives: at the highest dose activity, positive = growth rescue, actives largely listed as activators; hit rate 0.19% among 330,000; AID 485353; note: potency is the fitted concentration of half-maximal effect; 0% is about no effect; nearly all actives have a fitted effect of over 55% in size
Pf growth 96h: P. falciparum growth inhibition at 96 hours; AID 504834; P. falciparum luciferase reporter growth, 96 h; Potency, µM (titrated, usually from 28.7 µM), inactives show at the top dose activity change, negative = inhibition, most hits filed as inhibitors; hit rate 6.9% among 320,000; active = well fitted inhibition curve with a large enough effect; inconclusive = small, poorly fitted or top-dose-only effect, or another doubt; inactive = no such curve, though single readings can be large or run the other way; note: potency is the fitted concentration of half-maximal effect; % is set by controls: 0 for no effect and ±100 for the full control effect
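Delayed-death screen, second-generation endpoint: infected erythrocytes, 2% hematocrit, 0.05% parasitemia final; 96 hours at 37 C, 5% CO2; luciferase detection reagent; luminescence decrease equals reduced growth.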
NS1 function inh: blocks influenza NS1 protein function. hit rate 0.4% among 270,000. Potency, µM (doses to about 46.1 µM), for inactives: top-dose activity, positive = more growth; note: potency is the fitted concentration of half-maximal effect; actives are rising curves; nearly all actives have a fitted effect of over 50% in size
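S. cerevisiae expressing influenza A NS1, grown in glucose, washed, then diluted 1:100 into pH 6.0 -URA galactose medium with 23 nl compound. Growth recovery read as OD600; NS1-free strain serves as control.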
Pf growth 48h: P. falciparum growth inhibition at 48 hours (one generation); P. falciparum luciferase growth in erythrocytes, 48 h; Potency, µM (top dose mostly 28.7 µM), for inactives: at the highest dose activity change, negative = inhibition, usual class: inhibitors; hit rate 5.9% among 310,000; AID 504832; active = well fitted inhibition curve with a large enough effect; inconclusive = small, poorly fitted or top-dose-only effect, or another doubt; inactive = no such curve, though single readings can be large or run the other way; note: potency is the fitted concentration of half-maximal effect; % is set by controls: 0 for no effect and ±100 for the full control effect
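Luciferase-expressing parasites in RBCs, 2% Hct / 0.1% parasitemia final; RPMI 1640 + 0.5% Albumax; 37 C, 5% CO2, one generation; luminescence read-out, lower signal = inhibition.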
CHX counter: counter-screen hit for Shiga toxin inhibitors, cycloheximide; cell reporter, cycloheximide protein synthesis inhibition counterscreen; max response, %; hit rate 12% among 300,000; AID 2314; in the data active = max response mostly above about 13%, no sharp cut-off; inactive = mostly below about 14%; note: read at 38.3 µM for the half of the compounds with a filed dose; 0% is about no effect
* = called active by the depositor; ? = inconclusive; / = no result given. Unless noted, calls come from the whole dose curve.

SMILES	Shiga inhibitor	SARS PLpro yeast	Pf growth 96h	NS1 function inh	Pf growth 48h	CHX counter
O=C(CSc1nnc(Cc2ccccc2)o1)N1CCCC1	21	2%	-1%	-1%	13%	16
Cc1ccc(NC(=O)CSc2nnc(CNC(=O)c3ccco3)o2)cc1Cl	-6	1%	-14%	?	5%	-2
Cc1cc(C)n2nc(CC(=O)NCc3ccccc3Cl)nc2n1	40	-15%	3.3µM*	6%	7%	6
CC1CC1C(=O)N(CCC1=CCCCC1)c1c(N)n(Cc2ccccc2)c(=O)[nH]c1=O (stereo not given)	/	2%	?	/	?	/
COC(=O)c1ccc(-c2ccc(C3C4C=CCC(C)C4C(=O)N3Cc3ccccc3)c(F)c2)cc1 (stereo not given)	16	/	/	/	/	9
O=C(Nc1ccccc1N1CCN(C(=O)c2ccccc2)CC1)c1ccccc1Cl	-1	-8%	?	-5%	0%	1
N#CCCN(NC1=NS(=O)(=O)c2ccccc21)C(=O)c1ccccc1Br	-2	1%	3.3µM*	3%	15%	-3
CCOc1ccc(C=C2SC(=O)N(CCN)C2=O)cc1	-17	/	/	/	/	-18
Cc1nn(C)c(C)c1-c1cccc2c1CCC(N(C)C)C2 (stereo not given)	14	/	/	/	/	-1
CCN(CC)C(=O)CC(c1ccc(OC)cc1)c1c(OC)cc(OC)c2ccc(=O)oc12 (stereo not given)	-9	1%	?	-4%	10µM*	10
Cc1ccc2nc(-c3ccc(S(=O)(=O)N4CCCCC4)cc3)cn2c1	66*	-1%	56%	1%	39%	25*
CCOc1ccc2nc(NC(=O)CSc3nc(-c4ccccc4)c(C#N)c(=O)[nH]3)sc2c1	39*	0%	26%	/	188%	41*
Cc1nn(Cc2cccc(C(=O)Nc3ccn(Cc4c(F)c(F)cc(F)c4F)n3)c2)c(C)c1[N+](=O)[O-]	-5	6%	13µM*	12%	/	-6
CNC(=O)COC(=O)/C=C/c1cn(-c2ccccc2)nc1-c1ccc(C)o1	9	0%	7.4µM*	3%	12µM*	3
CCCCNS(=O)(=O)c1ccc2nc(-c3cccnc3)cc(C(=O)NCCCOCC)c2c1	-6	-2%	?	/	14%	7
CC(C(=O)Nc1ccc2c(c1)OCCO2)n1nnc(-c2ccccc2)n1 (stereo not given)	1	-1%	?	-2%	28%	-3
CCc1nnc(NC(=O)c2ccc(S(=O)(=O)N3CCCC(C)C3)cc2)s1 (stereo not given)	-5	-2%	34%	3%	20%	-1
COc1ccccc1-n1cc(-c2ccc(C)cc2)[nH]c1=S	32*	-1%	3%	0%	?	23*
COc1ccc(-n2ncc3c(NCc4ccccn4)ncnc32)cc1	90*	-11%	/	-1%	136%	50*
O=C(Nc1ccc(-c2nnc(-c3ccccc3)o2)cc1)C(F)(F)F	73	-5%	-6%	-17%	160%	49*
CCC(=O)N1CCN(c2ccc(NC(=O)c3ccc4c(c3)OCO4)cc2)CC1	-12	5%	/	-6%	/	2
COc1ccc(CCNC(=O)CN(C)S(=O)(=O)c2cccs2)cc1OC	-8	2%	?	-1%	-2%	-1
Cc1cc(SCC(=O)NC(=O)c2cccn2C)nc2ccccc12	-7	0%	0%	-15%	111%	-2
CC(C)(C)NC(=O)/C(=C\C=C\c1ccccc1)NC(=O)c1ccc([N+](=O)[O-])cc1	-16	-1%	21%	1%	?	7
Cc1cc(C)c(NC(=O)COC(=O)/C=C/c2cccs2)c(C)c1	-8	1%	12%	5%	2%	2
SMILES	Shiga inhibitor	SARS PLpro yeast	Pf growth 96h	NS1 function inh	Pf growth 48h	CHX counter
COc1ccc(CC(=O)Nc2cc(C)ccc2O)cc1OC	-11	-1%	43%	-5%	-10%	-3
CC(C)CNC(=S)Nc1ccc(Oc2ccccc2)cc1	23	-80%	5.2µM*	-41%	5%	21*
COC(=O)[C@H](Cc1ccccc1)N(C)S(=O)(=O)c1cccc(S(=O)(=O)N(C)[C@@H](Cc2ccccc2)C(=O)OC)c1	-9	8%	10µM*	18%	0%	0
CN(C)c1ccc(S(=O)(=O)NCC(=O)NCCC2=CCCCC2)cc1[N+](=O)[O-]	/	1%	?	/	12µM*	/
CC1CN(C(=O)c2cc3ccccc3cc2O)CC(C)O1 (stereo not given)	/	3%	?	/	?	/
CCOC(=O)c1c(N)sc(-c2ccccc2)c1C	68*	15%	12%	6%	53%	34*
CCOCc1cnc(C)nc1NCC(=O)c1c(C)n(C)c2ccc(OC)cc12	5	-4%	-6%	-5%	7.4µM*	-2
COC(=O)[C@@]1(Cc2ccc(OC)cc2)[C@H]2c3cc(C(=O)N(C)C)n(CCc4ccc(OC)c(Br)c4)c3C[C@H]2CN1C(=O)c1ccccc1	-13	11%	2.1µM*	?	2.1µM*	-3
CCOc1cc(CNc2ccc(CNc3ncn[nH]3)cc2)ccc1OCc1ccccc1	-3	7%	13µM*	15%	?	-3
COc1ccc(CCN(C)c2ccc(S(=O)(=O)N3CCCC3)cc2[N+](=O)[O-])cc1OC	-10	-17%	0%	8%	?	-1
NC(=O)N/N=C/c1ccc([N+](=O)[O-])o1	/	/	5.4µM*	/	12µM*	/
COc1ccc(Nc2nc(-c3c[nH]c4ccccc34)cs2)cc1	67	-27%	-100%	19%	?	32*
O=C(Nc1ccnc(-c2cccnc2)n1)c1ccc(Cl)c(Cl)c1	-6	5%	?	-15%	?	-4
COc1ccccc1NC(=O)Nc1nc(C(C)(C)C)cs1	50	1%	?	/	?	21*
C/C(=N\Nc1ccc(C)c(Cl)c1)c1ccncc1	39	-35%	?	-73%	?	30*
Cc1ccc(S(=O)(=O)NCC(=O)N(CC(=O)NCc2ccco2)Cc2ccco2)cc1	26	-1%	13µM*	0%	3%	-2
C=CCn1c(O)c(C(C)=Nc2ccc(C(=O)OCC)cc2)c(=O)[nH]c1=O	43	-1%	/	-85%	-4%	7
